Source: the supplement of paper PMC12819154, “High-throughput peptide-centric local stability assay extends protein–ligand identification to membrane proteins, tissues and bacteria” (Nature Structural & Molecular Biology, 2025)

compound: CN[C@@H]1C[C@H]2O[C@@](C)([C@@H]1OC)n1c3ccccc3c3c4c(c5c6ccccc6n2c5c31)C(=O)NC4 [staurosporine]; test: log2 fold change of tryptic peptide abundance, ligand vs vehicle (limited proteolysis) (log2 ratio); higher = more trypsin-susceptible (destabilized); conditions: ligand concentration: 20 uM; sample: mouse liver crude lysate; replicate design: treated separately

UniProt E9Q414, sequence (E9Q414 whole entry): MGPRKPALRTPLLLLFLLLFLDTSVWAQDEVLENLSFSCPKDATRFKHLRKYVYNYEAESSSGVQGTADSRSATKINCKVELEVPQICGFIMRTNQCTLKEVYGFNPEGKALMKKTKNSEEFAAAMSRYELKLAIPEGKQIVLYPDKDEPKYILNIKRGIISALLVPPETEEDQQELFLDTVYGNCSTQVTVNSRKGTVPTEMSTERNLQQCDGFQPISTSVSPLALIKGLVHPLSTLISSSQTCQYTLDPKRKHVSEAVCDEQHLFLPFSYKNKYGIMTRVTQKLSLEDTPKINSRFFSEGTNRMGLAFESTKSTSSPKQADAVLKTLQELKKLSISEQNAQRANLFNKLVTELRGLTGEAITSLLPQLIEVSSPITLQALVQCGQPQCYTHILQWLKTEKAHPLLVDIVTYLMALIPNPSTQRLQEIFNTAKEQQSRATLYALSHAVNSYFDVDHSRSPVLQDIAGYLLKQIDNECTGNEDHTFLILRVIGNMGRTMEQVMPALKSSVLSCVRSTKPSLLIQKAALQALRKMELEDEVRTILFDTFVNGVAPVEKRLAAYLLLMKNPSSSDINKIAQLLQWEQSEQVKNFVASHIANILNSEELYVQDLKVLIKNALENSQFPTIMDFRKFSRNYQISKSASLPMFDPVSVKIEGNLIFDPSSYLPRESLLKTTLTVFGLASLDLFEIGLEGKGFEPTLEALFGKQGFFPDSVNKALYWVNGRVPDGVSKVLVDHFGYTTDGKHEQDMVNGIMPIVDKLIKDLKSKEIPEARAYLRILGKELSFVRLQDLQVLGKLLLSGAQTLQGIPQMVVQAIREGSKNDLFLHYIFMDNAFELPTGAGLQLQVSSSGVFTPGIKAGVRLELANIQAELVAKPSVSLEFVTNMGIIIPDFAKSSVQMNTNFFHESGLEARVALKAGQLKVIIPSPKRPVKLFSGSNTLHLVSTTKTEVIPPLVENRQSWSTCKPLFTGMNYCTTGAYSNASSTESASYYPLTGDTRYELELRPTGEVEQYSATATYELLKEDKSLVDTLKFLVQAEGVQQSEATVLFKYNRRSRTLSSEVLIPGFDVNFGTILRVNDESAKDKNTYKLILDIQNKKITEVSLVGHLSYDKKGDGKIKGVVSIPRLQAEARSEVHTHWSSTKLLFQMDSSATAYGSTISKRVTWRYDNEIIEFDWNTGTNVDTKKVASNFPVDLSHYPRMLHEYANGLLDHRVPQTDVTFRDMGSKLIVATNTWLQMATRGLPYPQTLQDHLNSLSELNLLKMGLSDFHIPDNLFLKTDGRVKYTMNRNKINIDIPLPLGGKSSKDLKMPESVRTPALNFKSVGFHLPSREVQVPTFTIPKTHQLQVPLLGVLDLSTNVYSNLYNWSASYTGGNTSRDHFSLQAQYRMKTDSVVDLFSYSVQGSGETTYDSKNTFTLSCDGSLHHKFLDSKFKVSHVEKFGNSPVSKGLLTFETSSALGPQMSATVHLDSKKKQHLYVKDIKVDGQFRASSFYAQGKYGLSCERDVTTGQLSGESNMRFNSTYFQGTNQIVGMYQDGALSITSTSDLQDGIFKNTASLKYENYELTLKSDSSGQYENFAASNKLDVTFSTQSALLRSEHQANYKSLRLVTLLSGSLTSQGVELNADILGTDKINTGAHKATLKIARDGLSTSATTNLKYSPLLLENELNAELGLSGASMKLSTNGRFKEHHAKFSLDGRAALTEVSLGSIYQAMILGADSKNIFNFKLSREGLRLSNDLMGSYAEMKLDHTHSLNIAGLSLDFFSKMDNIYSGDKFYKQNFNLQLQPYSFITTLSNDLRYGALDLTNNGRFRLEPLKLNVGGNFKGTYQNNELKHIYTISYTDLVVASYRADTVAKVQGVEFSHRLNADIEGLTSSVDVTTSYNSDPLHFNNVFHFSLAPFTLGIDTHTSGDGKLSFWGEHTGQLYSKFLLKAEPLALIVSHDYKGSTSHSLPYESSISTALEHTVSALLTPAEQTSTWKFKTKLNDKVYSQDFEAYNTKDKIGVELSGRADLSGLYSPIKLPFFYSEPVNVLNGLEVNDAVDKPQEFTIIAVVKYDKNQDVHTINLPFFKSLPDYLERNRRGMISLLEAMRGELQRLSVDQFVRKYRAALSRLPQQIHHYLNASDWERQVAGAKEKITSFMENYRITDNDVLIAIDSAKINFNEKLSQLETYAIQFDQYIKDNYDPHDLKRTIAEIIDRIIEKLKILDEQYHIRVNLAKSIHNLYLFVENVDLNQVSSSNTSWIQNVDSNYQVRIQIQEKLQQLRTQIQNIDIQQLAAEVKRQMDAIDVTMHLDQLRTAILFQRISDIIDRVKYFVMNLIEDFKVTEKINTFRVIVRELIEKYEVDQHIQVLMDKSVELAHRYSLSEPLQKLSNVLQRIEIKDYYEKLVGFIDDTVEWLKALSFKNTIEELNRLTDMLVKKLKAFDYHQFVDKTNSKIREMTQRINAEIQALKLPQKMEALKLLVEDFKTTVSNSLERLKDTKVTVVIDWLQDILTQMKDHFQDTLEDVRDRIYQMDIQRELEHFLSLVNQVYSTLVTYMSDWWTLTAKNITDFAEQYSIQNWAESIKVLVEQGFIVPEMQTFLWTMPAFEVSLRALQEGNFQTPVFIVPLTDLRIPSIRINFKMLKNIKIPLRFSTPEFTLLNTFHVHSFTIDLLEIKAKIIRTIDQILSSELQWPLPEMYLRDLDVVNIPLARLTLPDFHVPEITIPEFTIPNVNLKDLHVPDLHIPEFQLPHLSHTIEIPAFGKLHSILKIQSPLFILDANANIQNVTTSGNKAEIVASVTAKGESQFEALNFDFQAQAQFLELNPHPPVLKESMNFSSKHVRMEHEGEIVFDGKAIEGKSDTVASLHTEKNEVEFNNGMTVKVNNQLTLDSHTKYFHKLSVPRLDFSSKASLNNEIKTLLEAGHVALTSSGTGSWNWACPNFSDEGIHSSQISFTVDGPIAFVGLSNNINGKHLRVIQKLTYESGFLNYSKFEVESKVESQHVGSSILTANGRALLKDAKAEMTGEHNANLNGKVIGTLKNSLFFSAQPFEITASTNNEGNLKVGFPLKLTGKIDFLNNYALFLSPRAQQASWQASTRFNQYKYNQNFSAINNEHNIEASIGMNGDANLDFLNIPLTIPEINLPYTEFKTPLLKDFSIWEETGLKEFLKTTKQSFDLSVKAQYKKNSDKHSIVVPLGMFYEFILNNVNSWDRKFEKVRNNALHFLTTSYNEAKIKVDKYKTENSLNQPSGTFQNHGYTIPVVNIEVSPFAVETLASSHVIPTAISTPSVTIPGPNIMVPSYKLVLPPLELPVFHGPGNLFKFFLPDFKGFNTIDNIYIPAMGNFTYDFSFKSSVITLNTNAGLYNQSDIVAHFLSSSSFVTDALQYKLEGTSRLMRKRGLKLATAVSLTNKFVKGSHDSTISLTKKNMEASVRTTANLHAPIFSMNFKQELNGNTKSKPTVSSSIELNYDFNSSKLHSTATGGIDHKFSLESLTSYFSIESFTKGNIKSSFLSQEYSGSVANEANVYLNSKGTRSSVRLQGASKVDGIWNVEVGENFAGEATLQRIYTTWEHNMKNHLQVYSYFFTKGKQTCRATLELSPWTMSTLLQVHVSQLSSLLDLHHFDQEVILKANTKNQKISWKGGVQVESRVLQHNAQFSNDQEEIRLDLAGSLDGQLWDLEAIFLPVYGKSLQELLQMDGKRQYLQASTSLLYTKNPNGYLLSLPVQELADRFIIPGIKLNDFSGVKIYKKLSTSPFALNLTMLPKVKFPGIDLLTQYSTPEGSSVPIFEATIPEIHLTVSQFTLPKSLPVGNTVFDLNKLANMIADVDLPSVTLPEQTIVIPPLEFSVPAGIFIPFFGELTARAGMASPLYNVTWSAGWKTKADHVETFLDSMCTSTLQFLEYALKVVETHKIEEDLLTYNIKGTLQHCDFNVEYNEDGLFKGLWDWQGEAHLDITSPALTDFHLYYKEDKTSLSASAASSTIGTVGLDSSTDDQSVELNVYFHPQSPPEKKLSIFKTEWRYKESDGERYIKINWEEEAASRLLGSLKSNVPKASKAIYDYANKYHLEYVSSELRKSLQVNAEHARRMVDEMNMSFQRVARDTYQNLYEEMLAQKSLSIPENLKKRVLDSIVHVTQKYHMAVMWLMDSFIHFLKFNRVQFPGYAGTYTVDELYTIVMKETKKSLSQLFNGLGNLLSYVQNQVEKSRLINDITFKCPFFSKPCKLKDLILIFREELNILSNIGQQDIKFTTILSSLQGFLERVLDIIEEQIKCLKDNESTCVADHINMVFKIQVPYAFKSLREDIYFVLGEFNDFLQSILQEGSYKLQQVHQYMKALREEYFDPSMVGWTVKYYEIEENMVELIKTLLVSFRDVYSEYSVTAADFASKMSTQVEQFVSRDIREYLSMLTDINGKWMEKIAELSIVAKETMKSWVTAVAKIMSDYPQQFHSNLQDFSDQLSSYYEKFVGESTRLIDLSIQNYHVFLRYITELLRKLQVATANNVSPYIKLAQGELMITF
UniProt O70293, sequence (O70293 whole entry): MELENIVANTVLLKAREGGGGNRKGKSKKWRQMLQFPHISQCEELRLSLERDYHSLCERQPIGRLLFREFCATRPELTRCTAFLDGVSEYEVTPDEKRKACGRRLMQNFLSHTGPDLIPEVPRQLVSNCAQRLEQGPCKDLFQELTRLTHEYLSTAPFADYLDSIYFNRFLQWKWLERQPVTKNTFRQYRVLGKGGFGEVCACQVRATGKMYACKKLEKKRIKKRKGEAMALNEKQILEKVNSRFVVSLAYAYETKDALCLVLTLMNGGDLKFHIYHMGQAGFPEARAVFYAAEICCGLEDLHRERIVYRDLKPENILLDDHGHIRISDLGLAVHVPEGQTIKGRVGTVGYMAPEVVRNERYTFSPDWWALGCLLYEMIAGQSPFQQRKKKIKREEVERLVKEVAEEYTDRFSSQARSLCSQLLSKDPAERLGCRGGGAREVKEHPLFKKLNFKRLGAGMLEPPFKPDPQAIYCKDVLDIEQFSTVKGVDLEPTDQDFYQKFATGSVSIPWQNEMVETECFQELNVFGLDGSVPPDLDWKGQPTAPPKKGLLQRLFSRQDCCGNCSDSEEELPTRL

Row | Target | log2 fold change
1 | UniProt P28652 (peptide sequence: NLINQMLTINPAKR, peptide start residue: 247) | -2.11
2 | UniProt Q8BH59 (peptide sequence: LQVAGEITTGPR, peptide start residue: 457) | 0.568
3 | UniProt E9Q414 (peptide sequence: LPQQIHHYLNASDWER, peptide start residue: 2117) | 0.422
4 | UniProt Q925I1 (peptide sequence: LGKPSLVR, peptide start residue: 278) | 0.434
5 | UniProt O88643 (peptide sequence: LTDFGFCAQITPEQSKR, peptide start residue: 384) | -2.39
6 | UniProt Q62445 (peptide sequence: RFECPECSKR, peptide start residue: 704) | -1
7 | UniProt O70293 (peptide sequence: EFCATRPELTR, peptide start residue: 69) | -1.23
